# Reference: PubChem BioAssay (Tox21)
# Records with an inconclusive call do not appear. The source made the active and inactive calls. The call rests on the fitted dose curve; in most records, active means well fitted cell-killing curve with a large enough effect in the repeat runs; inconclusive means weak or mixed curves, or effect the other way; inactive means flat fitted curve, though single readings scatter.
# Assay: cAMP Responsive Elements (CRE) small molecule antagonists, cell-based qHTS assay: qHTS cell viability counter screen (AID 2060913); further: nearly all actives have a fitted effect of over 40% in size
# Conditions: CRE-bla HEK293T viability, CellTiter-Glo luminescence, 5 h; series mostly up to 92.4 µM; viability change, negative = cytotoxic: at the top concentration
# Outline: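 CRE-bla HEK293T cells (2,000/well, 18 h) given compound plus NKH477 0.25 uM final for 3 h at 37C; viability counter-screen by CellTiter-Glo luminescence in same wells after 30 min.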
# On the % scale 0 is the no-effect control and ±100 the full control effect; potency means the concentration at half of the fitted maximal effect.
Structure (SMILES),"viability change, negative = cytotoxic",Potency
Cc1nc(-c2ccc3c(c2)CCN(CCC2CCC(NC(=O)/C=C/c4ccc(F)cc4)CC2)CC3)no1 (stereo not given),0.472% [at 42.5 µM] (inactive),
Nc1ccc(N)c2c1C(=O)c1ccccc1C2=O,-4.86% (inactive),
OC(CCN1CCCCC1)(c1ccccc1)C1CC2C=CC1C2 (stereo not given),-2% [at 42.5 µM] (inactive),
Cc1nc2n(c(=O)c1CCN1CCC(C(=O)c3ccc(F)cc3)CC1)CCS2,13.4% [at 42.5 µM] (inactive),
O=C(/C=C/c1ccccc1)OC/C=C/c1ccccc1,-2.52% (inactive),
CCCC/C=C/C=C\C=O,0.317% (inactive),
CC=C(Cl)Cl,4.8% (inactive),
CC(C)(C)C(=O)c1ccccc1,7.56% (inactive),
O=C1Cc2cc(Cl)ccc2N1,4.44% [at 42.5 µM] (inactive),
Cc1cc(C)cc([N+](=O)[O-])c1,5.85% (inactive),
CC(C(=O)O)c1ccc(CC2CCCC2=O)cc1 (stereo not given),-2.16% [at 42.5 µM] (inactive),
O=C1CCCCCCCCCCCCCCCO1,-0.883% (inactive),
CC(C)(C)c1ccc(C(=O)CCCN2CCC(OC(c3ccccc3)c3ccccc3)CC2)cc1,-12.1% [at 42.5 µM] (inactive),
CCCCC(CC)COC(=O)CS (stereo not given),,inactive
C=C1c2cccc(O)c2C(O)=C2C(=O)[C@]3(O)C(O)=C(C(N)=O)C(=O)[C@@H](N(C)C)[C@@H]3[C@@H](O)[C@H]12,5.53% [at 42.5 µM] (inactive),
CCOC(=O)O[C@H](C)OC(=O)c1ccc2c(c1)cc(C(=O)NC1CCN(C(C)C)CC1)n2Cc1cc(-c2ccc(Cl)s2)on1,,57.1 µM (active)
CCCCCCCC/C=C\CCCCCCCC(=O)OC,3.34% (inactive),
Cc1onc(-c2ccccc2)c1-c1ccc(S(N)(=O)=O)cc1,2.62% [at 42.5 µM] (inactive),
COCC(C)O (stereo not given),,inactive
O=C1c2ccccc2Cc2ccccc21,4.7% (inactive),

Structure (SMILES),"viability change, negative = cytotoxic",Potency
Brc1c(NC2=NCCN2)ccc2nccnc12,0.835% [at 42.5 µM] (inactive),
CCCCCCCCn1sc(Cl)c(Cl)c1=O,,30.6 µM (active)
c1ccc2cc3c(ccc4ccccc43)cc2c1,,inactive
CC(=O)CC/C=C(\C)CC/C=C(\C)CC/C=C(\C)CCC=C(C)C,-3.75% [at 42.5 µM] (inactive),
Cc1cc(=O)oc2cc(N(C)C)ccc12,0.1% (inactive),
Cc1cc(C)nc(NS(=O)(=O)c2ccc(N)cc2)n1,,inactive
OC[C@H]1O[C@@H](Oc2ccc(O)cc2)[C@H](O)[C@@H](O)[C@@H]1O,,inactive
COC(Cc1ccccc1)OC,8.45% (inactive),
OCC(O)CO,,inactive
CC(O)CC(C)(C)O (stereo not given),,inactive
CC(COc1ccccc1)NN (stereo not given),1.96% [at 42.5 µM] (inactive),
CNCC[C@@H](Oc1ccccc1C)c1ccccc1,-0.434% [at 42.5 µM] (inactive),
CC1CCCC1,-3.26% (inactive),
C=CCCCCCCCCO,8.78% (inactive),
CN1CCCN(C(c2ccccc2)c2ccc(Cl)cc2)CC1 (stereo not given),-9.01% [at 42.5 µM] (inactive),
COc1ccc(OC)c(NC(=O)CC(C)=O)c1,4.24% (inactive),
CCCCC1=NC2(CCCC2)C(=O)N1Cc1ccc(-c2ccccc2-c2nn[nH]n2)cc1,12.9% [at 42.5 µM] (inactive),
C=CCCC=C,0.157% (inactive),
CCCOC(=O)c1ccc(O)cc1,2.88% (inactive),
O=C1CCCCCCCCCCC1,,inactive
